D3 antag – blocks the human D3 dopamine receptor; max response, negative = inhibition, %; D3R cells, DiscoveRx beta-arrestin luminescence, antagonist mode; stronger effect = lower value; actives 2.5% (n = 360,000); in the data active = max response below about -50%; inconclusive = no clear call, values can overlap the other calls; also: % is scaled to controls: 0 for no effect and ±100 for the full control effect
Target sequence (P35462 whole entry, looked up): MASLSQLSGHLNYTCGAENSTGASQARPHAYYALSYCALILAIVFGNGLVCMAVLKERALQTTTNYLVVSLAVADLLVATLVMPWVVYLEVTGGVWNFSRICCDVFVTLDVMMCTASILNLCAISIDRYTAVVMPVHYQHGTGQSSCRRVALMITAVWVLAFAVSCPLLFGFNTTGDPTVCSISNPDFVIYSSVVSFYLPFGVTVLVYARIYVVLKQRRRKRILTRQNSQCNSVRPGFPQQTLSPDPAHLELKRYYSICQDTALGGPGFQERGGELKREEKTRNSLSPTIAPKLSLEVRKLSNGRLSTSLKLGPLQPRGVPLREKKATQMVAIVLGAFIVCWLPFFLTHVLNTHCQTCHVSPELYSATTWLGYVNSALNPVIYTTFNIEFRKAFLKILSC
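Cells expressing the human receptor were seeded at 1500 cells/well, incubated overnight at 37 degrees C in 5% CO2, then exposed to library compounds with dopamine controls for 90 minutes at 37 degrees C before luminescent detection.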
D1 ag – human D1 receptor agonism; activation, % at 2 µM; P21728; actives 1% (n = 360,000); HEK293 T-REx D1 cells, calcium flux, agonist mode; in the data active = activation above about 30%; also: 0% is about no effect
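Tetracycline-induced HEK293 TREx D1 cells, force-coupled to calcium signalling, were dye-loaded with a no-wash calcium kit. Compound was pin-added after a 10 s baseline. Fluorescence was read kinetically at 1 cycle/s for 180 s, with calcium rises flagged as agonism.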
D3 ag – activates the human D3 dopamine receptor. P35462. D3R DiscoveRx beta-arrestin cells, luminescence, 90 min. max activation, %. actives 0.58% (n = 410,000). AID 652048; in the data active = max activation above about 30%; also: 0% is about no effect
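Agonist-mode cell screen: cells plated at 1500/well and incubated overnight at 37 °C, then exposed to library compounds for 90 min at 37 °C. Detection reagent was added for 30–60 min at room temperature, and luminescence was read.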
D1 potentiator – potentiators of human D1 dopamine receptor; P21728; HEK293 TREx D1 cells, calcium flux, dopamine EC20 potentiation; potentiation, % at 10 µM; actives 0.036% (n = 360,000); AID 504651; in the data active = potentiation above about 30%; also: 0% is about no effect
D1 antagonist – blocks dopamine activation of the human D1 receptor. P21728. HEK293 TREx D1 cells, calcium flux, dopamine EC80; stronger effect = lower value. activity change, negative = inhibition, % at 10 µM. actives 3.2% (n = 360,000). AID 504652; in the data active = activity change below about -30%; also: % is scaled to controls: 0 for no effect and ±100 for the full control effect
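Inducible Hek293 Trex D1 cells (tetracycline, overnight, 30 C). Calcium dye 30–90 min RT. Antagonist mode: EC80 dopamine added after 180 s compound read.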
Active calls of the source: *; ? = inconclusive; / = no result given; ! = not confirmed by another sample. Shown are actives, neighbours in structure and some others; about 6% of the full set was active somewhere.

SMILES	D3 antag	D1 ag	D3 ag	D1 potentiator	D1 antagonist
COc1ccc(NC(=O)c2cn3c4c(ccc(Cl)c4c2=O)OC(C)C3)cc1OC (centres undefined)	/	3.4	-4.9	8.4	15.8
COc1ccc(NC(=O)c2ccc(CN3CCc4ccccc4C3)cc2)cc1OC	-64.5*	1.0	-15.2	-3.0	0.2
Cc1nn(-c2ccccc2)c2nc(-c3ccco3)cc(C(=O)O)c12	-51.7*	0.5	5.7	-4.1	7.5
CCOc1ccccc1CNCCNCC(C)O (centres undefined)	-25.6	0.4	-12.1	6.2	12.5
CCOc1ccc(NC(=O)c2ccc(F)c(S(=O)(=O)NCc3ccc4c(c3)OCO4)c2)cc1	/	4.2	9.1	0.2	-33.9*
Cc1ccc(S(=O)(=O)N[C@H](CNCc2ccccc2)C(C)C)cc1	-90.6*	/	-16.6	/	/
C#CCOCCOCCOCCNc1nc(N2CCN(C(=O)Cn3cc(CC(C)O)nn3)CC2)nc(N2CCN(C(=O)Cn3cc(CC(C)O)nn3)CC2)n1 (centres undefined)	-2.4	-1.8	16.8	0.8	-15.3
O=C(Nc1ccc2nc(SCC(=O)N3CCCC3)sc2c1)c1ccccc1F	/	-0.1	7.6	0.0	1.5
O=C(NCCN1CCCC1)c1cccc(Cl)c1	?	3.2	-22.1	0.1	1.0
CCOC(=O)c1c(CN2CCCCC2)n(C)c2cc(Br)c(O)c(CN(C)C)c12	-67.8*	0.8	-10.2	-7.8	-22.0
CCN(Cc1ccccc1)C(=O)c1nc(-c2cccc(F)c2)n2c1CCCCC2	/	0.0	-12.5	-1.1	-3.2
NC(=O)c1nc(Nc2ccccc2)sc1NC(=O)c1ccccc1Br	/	12.6	5.3	-3.4	0.0
CCc1ccccc1NC(=O)[C@@H](c1ccccc1)N1Cc2ccccc2C1=O	/	0.4	-3.8	3.8	-0.5
COc1ccc(-n2c(-c3ccc(C)cc3)cc3c2CC(C)(C)CC3=O)c(OC)c1	/	1.3	3.4	-4.5	-1.8
Cc1ccc(C(=O)NCC(=O)NCCSc2ccc(Br)cc2)cc1	-56.7*	3.2	-13.4	-4.6	-17.9
Cc1cc(=O)[nH]c(N/N=C/C2=C(N3CCOCC3)C(=C\c3ccc(Cl)cc3)/CC2)n1	9.3	1.3	0.7	0.8	-23.2
O=C(NCCN1CCCC1)c1ccccc1Cl	-14.5	0.0	-19.8	0.8	-3.7
CC(C)[C@H](NS(=O)(=O)c1ccc2c(c1)OCCO2)C(=O)OCC(=O)Nc1cccc(Cl)c1Cl	11.0	4.1	-1.4	-5.4	-30.6*
CCOC(=O)NC1c2ccccc2Oc2ccccc21	3.6	-0.4	-15.6	-1.9	-33.2*
CN1C(CSCC(F)(F)F)Nc2cc(Cl)c(S(N)(=O)=O)cc2S1(=O)=O (centres undefined)	/	/	9.7	/	/
CCOc1ccc(/C(O)=C2\C(=O)C(=O)N(CCN(C)C)C2c2cccc(OC)c2OC)cc1Cl (centres undefined)	-56.3*	0.7	-1.1	1.2	2.4
O=C1CC(C(=O)N2CCc3ccccc32)CN1c1ccccc1 (centres undefined)	1.3	-0.3	4.4	-2.3	-30.8*
O=C(CNCc1ccccc1Cl)Nc1ccccc1N1CCCCC1	-60.2*	1.3	-23.6	8.3	10.2
Cc1ccc(-n2ncc(C(=O)N3CCCCC3)c2C2CCN(C(=O)OC(C)(C)C)CC2)c(C)c1	/	-0.6	1.1	2.1	0.8
CCCCCCCCCC[N+](C)(C)CC/C=C1/c2ccccc2Sc2ccc(Cl)cc21	-113.2*	53.1*	-2.1	-4.5	5.8
SMILES	D3 antag	D1 ag	D3 ag	D1 potentiator	D1 antagonist
Cc1ccc2c(c1)[nH]c1c(N3CCN(Cc4ccccc4)CC3)ncnc12	23.9	-1.2	18.7	-0.7	-16.8
COc1cc(C2c3c(oc4ccc(F)cc4c3=O)C(=O)N2c2nc(C)c(C)s2)cc(OC)c1OC (centres undefined)	/	52.0*	-6.2	-8.2	1.6
CCN(CCCNc1ncnc2nc[nH]c12)c1cccc(C)c1	21.4	8.1	3.3	-9.5	-36.1*
Cc1ccc(CSCCNC(=O)c2ccccc2)cc1	12.6	13.6	2.6	-1.7	0.8
Cc1cc(C(F)(F)F)nn1Cc1n[nH]c(=S)n1-c1cccc(Cl)c1	8.0	2.6	0.2	-3.8	-32.0*
CC(C)CN(CCNC(=O)CCN1N=C(c2ccccc2)CCC1=O)CC(C)C	/	0.2	-1.3	-1.6	-3.2
COc1cc(OC)c2c(-c3ccccc3)cc(=O)oc2c1C(CCN1CCCCC1)c1ccc2c(c1)OCO2 (centres undefined)	?	30.0	-29.8	-10.3	-15.9
C/C(=N\NC(=O)CSCc1ccc([N+](=O)[O-])cc1)c1ccccc1O	?	3.5	-53.3	-12.3	-86.7*
COc1ccccc1NS(=O)(=O)c1ccc(-c2cc(C)no2)s1	-0.5	13.1	51.4*	-1.9	-3.3
CC(=O)Nc1ccc(OS(=O)(=O)c2ccc(C)cc2C)cc1	-1.4	2.8	0.5	-6.9	-11.9
Cc1cc2c(s1)c1cnn(Cc3ccccc3C)c(=O)c1n2C	/	13.6	/	2.4	10.7
COc1ccc(S(=O)(=O)N2CCC(N3CCN(Cc4ccc(F)cc4)C(=O)C3=O)CC2)cc1	/	2.4	-6.9	1.0	-35.9*
CCn1c(=N)n(CC(O)c2ccccc2)c2ccccc21 (centres undefined)	0.0	3.1	-7.6	-7.7	8.6
CCN(Cc1ccccc1)S(=O)(=O)c1ccc2c(c1)NC(=O)CS2	28.3	8.2	2.2	-5.7	-35.9*
Cc1ccc(Cn2nnnc2CN2CCC(NC(=O)c3ccc(Br)cc3)CC2)cc1	-64.7*	-0.2	0.8	-11.3	-9.5
COc1ccc(Cn2ncc3c4sc(C)cc4n(C)c3c2=O)cc1F	/	0.3	/	5.0	-12.6
COc1cccc(Cn2c(C)c(CNCc3ccccc3Cl)c(C(=O)O)c2C)c1	/	3.6	-2.7	1.9	25.1
CCOC(=O)c1ccc(NS(=O)(=O)c2cn(C)c(C)n2)cc1	/	-0.3	-6.5	-1.1	-5.5
CCc1ccc(NC(=O)CN2CCN(C3CCCCC3)C(=O)C2=O)cc1	/	1.0	-10.7	-0.6	6.6
COc1ccccc1NC(=O)CSc1nc2c(oc3ccccc32)c(=O)n1-c1ccc(C)cc1	/	6.1	13.2	-3.5	-39.2*
COCCNC(=S)N1CCC(c2nc(-c3ccc(N(C)C)cc3)no2)CC1	0.1	17.4	-2.7	-3.9	-21.6
O=S(=O)(Nc1cccc(CCc2ccccn2)c1)c1ccc2ccccc2c1	0.5	32.0*	-10.5	-6.2	3.9
O=C(NCC(c1ccc(Cl)cc1)N1CCCCC1)c1ccccc1F (centres undefined)	/	1.4	-8.5	0.7	-1.3
O=C(CN1C(=O)COc2ccc(S(=O)(=O)N3CCCC3)cc21)NCCc1ccc(Cl)cc1	/	-1.6	3.2	-2.6	-15.8

Screens (PubChem BioAssay)
